PubChem BioAssay (NCATS)
Results filed as inconclusive are left out. Unmarked numbers belong to inactive results. The source made the active and inactive calls. Calls follow the shape of the dose curve; as a rule, active = well fitted inhibition curve with a large enough effect; inconclusive = small, poorly fitted or top-dose-only effect; inactive = no such curve, though single readings can be large or run the other way. *1 amine or outer side, *2 acyl side, *3 side chain or, on linkers, in order; H or OH if unused. Where a SMILES comes first, the peptide text is derived from it. Bridges are numbered along the chain shown (N, C = ends). Roman numbers before positions name the chains, in order. [ ]: non-standard residue; d: D form. ξ: configuration not given here. Actinocin(9to1) = Cc1c2oc3c(C)ccc(C(=O)[*:1])c3nc-2c(C(=O)[*:2])c(N)c1=O; ξNMeV = CNC(C(=O)O)C(C)C; ξV = CC(C)C(N)C(=O)O; Sar = CNCC(=O)O

Test system: Zika virus NS2B-NS3 protease (linked construct)
Assay: Primary screen NINDS Rhodamine qHTS for Zika virus inhibitors (AID 1347160)
Conditions: purified NS2B-NS3 protease, Rhodamine110 substrate fluorescence; series mostly up to 57.1 µM; activity change, negative = inhibition: at the top concentration
Outline: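 Enzyme (25 nM, linked NS2B-NS3) was preincubated 15 min with compound in 10 mM Tris-HCl pH 8.0, 0.01% Tween 20. Rhodamine110 substrate (1.5 microM) was then added and fluorescence read at start and after 15 min.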
% is scaled to controls: 0 for no effect and ±100 for the full control effect.
Also: nearly all actives have a fitted effect of over 55% in size.

Compound | outcome | activity change, negative = inhibition
C=C1CCC2C(C)(C)C(O)CCC2(C)C1CCC(C)CCOC(=O)CCC(=O)O (centres undefined) | inactive [at 33.1 µM] | 
C[C@]12CCC(=O)C=C1[C@@H](O)C[C@@H]1[C@@H]2[C@@H](O)C[C@@]2(C)[C@H]1CC[C@]2(O)C(=O)CO |  | 18.7%
CC(C)c1ccc(CC(=O)N2CCC[C@@H](c3cccc(OC(C)(C)C(=O)O)c3)C2)cc1 |  | -24.2%
CN(C)c1cccc(-c2c3c(=O)n(-c4ccccc4Cl)[nH]c3cc(=O)n2C)c1 |  | 11.5%
CC1(C)CC2C(C1)C1(C)CCC13OC3(CO)C2O (centres undefined) |  | -9.38%
CCC(C)/C=C(C)/C=C/C1=CC2=C(Cl)C(=O)C(C)(OC(C)=O)C(=O)C2=CN1CCCC(=O)O (centres undefined) |  | -1.23% [at 33.1 µM]

Test system: not listed separately
Assay: Tertiary RLuc qRT-PCR qHTS assay for Zika virus inhibitors (AID 1347169); also: potency is read from the fitted curve at half-maximal effect; as to activity change, negative = inhibition: top concentration of the series differs between compounds
Conditions: infected Vero cells, reporter luminescence, 48-72 h; series mostly up to 45.9 µM; activity change, negative = inhibition: at the top concentration
Outline: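 Vero, 1,000 cells/well, o/n 37 C; cpd pinned in DMSO; ZIKV-RLuc Cambodian, MOI 1-2, 48-72 h 37 C; live-cell RLuc substrate, lum read at 1-1.5 h.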

Compound | activity change, negative = inhibition | Potency
CC12CCC3C(C)(C)C(O)CCC3(C)C1Cc1c(oc(C(=O)O)cc1=O)O2 (centres undefined) | -34.6% [at 26.6 µM] | 
O=S(=O)(O)c1cc(O)c2c(N=Nc3ccc(Nc4ccccc4)c4c(S(=O)(=O)O)cccc34)cc(S(=O)(=O)O)cc2c1 | -4.11% [at 1.74 µM] | 
Cc1c2oc3c(C)ccc(C(=O)N[C@@H]4C(=O)NC(C(C)C)C(=O)N5CCC[C@H]5C(=O)N(C)CC(=O)N(C)C(C(C)C)C(=O)O[C@@H]4C)c3nc-2c(C(=O)N[C@@H]2C(=O)NC(C(C)C)C(=O)N3CCC[C@H]3C(=O)N(C)CC(=O)N(C)C(C(C)C)C(=O)O[C@@H]2C)c(N)c1=O (some centres undefined) (I: T[ξV]P[Sar][ξNMeV] / II: T[ξV]P[Sar][ξNMeV]; ester I:1-I:C, II:1-II:C; linker I:N-II:N via Actinocin(9to1)) |  | 208 nM (active)
